# The list is not random: actives were taken first. Their share in the collection is about 3.4%.
# VDR inh: blocks the human vitamin D receptor. Potency, µM, without a hit: max response, negative = inhibition, actives largely listed as inhibitors. P11473. actives 0.93% (n = 400,000). VDR-SRC2-3 peptide fluorescence polarization, 2 h; also: % is scaled to controls: 0 for no effect and ±100 for the full control effect
#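 Measured by FP: displacement of SRC2-3 coactivator peptide from VDR by library compounds, following a two-hour ambient incubation.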
# Mito fusion act: blocks mitochondrial division or promotes mitochondrial fusion | S. cerevisiae fusion-defective mutant growth rescue, CellTiterGlo 48 h | Potency, µM (series often up to 46.1 µM), without a hit: at the highest dose growth rescue (activation), hits mostly activators | actives 0.23% (n = 320,000) | AID 485298; also: % of control where 0% means no effect; nearly all actives have a fitted effect of over 45% in size
#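 S. cerevisiae fusion-defective temperature-sensitive mutants (e.g. fzo1-1, mgm1-5) grown 48 h at 37C in YPEG (ethanol/glycerol non-fermentable) medium with 23 nl compound per well; growth rescue read as CellTiterGlo luminescence.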
# GCN5L2 inh: inhibitors of human GCN5L2 histone acetyltransferase; GCN5L2 HAT assay, ThioGlo1 CoA-SH fluorescence; Potency, µM (top dose mostly 58.9 µM), without a hit: top-dose activity change, negative = inhibition, most hits filed as inhibitors; actives 0.21% (n = 390,000); also: % is scaled to controls: 0 for no effect and ±100 for the full control effect
#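 Compounds, pin-transferred from DMSO stocks, meet 20nM GCN5L2 for 15 min before the reaction begins with H3(1-25) peptide (75uM) and acetyl-CoA (70uM). Thiol-reactive ThioGlo1 reports CoA release over 20 min at room temperature.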
# PLK1 PBD inh: blocks phosphopeptide binding to human PLK1 polo-box domain | Potency, µM, inactives show max response, negative = inhibition, actives largely listed as inhibitors | Plk1 PBD binding of FITC phosphopeptide, fluorescence polarization | actives 2.8% (n = 360,000) | P53350; also: series mostly up to about 57 µM; % is scaled to controls: 0 for no effect and ±100 for the full control effect; nearly all actives have a fitted effect of over 65% in size
# PKM2 activator: activators of human pyruvate kinase M2 | Potency, µM (series often up to 57.5 µM), inactives show at the highest dose activation, hits mostly activators | actives 0.34% (n = 260,000) | purified PKM2, Kinase-Glo ATP luminescence, activation; response scale: 0% is enzyme alone, no compound | AID 1631 | P14618; also: % is scaled to controls: 0 for no effect and ±100 for the full control effect; nearly all actives have a fitted effect of over 55% in size
#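 hPK-M2, >95% pure; 0.1 mM ADP / 0.5 mM PEP final; imidazole pH7.2 buffer w/ 7 mM MgCl2, 50 mM KCl; 1 h RT; Kinase-Glo lum. Intermediate enzyme activity for dual inhibitor/activator qHTS.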
# GLS inhibitor: glutaminase GLS (human) inhibition; O94925; GLS enzymatic activity, qHTS titration; Potency, µM (top dose mostly 45.5 µM), without a hit: at the highest dose activity change, negative = inhibition, most hits filed as inhibitors; actives 0.21% (n = 410,000); AID 624170; also: % is scaled to controls: 0 for no effect and ±100 for the full control effect
# Target sequence (O94925 whole entry, looked up): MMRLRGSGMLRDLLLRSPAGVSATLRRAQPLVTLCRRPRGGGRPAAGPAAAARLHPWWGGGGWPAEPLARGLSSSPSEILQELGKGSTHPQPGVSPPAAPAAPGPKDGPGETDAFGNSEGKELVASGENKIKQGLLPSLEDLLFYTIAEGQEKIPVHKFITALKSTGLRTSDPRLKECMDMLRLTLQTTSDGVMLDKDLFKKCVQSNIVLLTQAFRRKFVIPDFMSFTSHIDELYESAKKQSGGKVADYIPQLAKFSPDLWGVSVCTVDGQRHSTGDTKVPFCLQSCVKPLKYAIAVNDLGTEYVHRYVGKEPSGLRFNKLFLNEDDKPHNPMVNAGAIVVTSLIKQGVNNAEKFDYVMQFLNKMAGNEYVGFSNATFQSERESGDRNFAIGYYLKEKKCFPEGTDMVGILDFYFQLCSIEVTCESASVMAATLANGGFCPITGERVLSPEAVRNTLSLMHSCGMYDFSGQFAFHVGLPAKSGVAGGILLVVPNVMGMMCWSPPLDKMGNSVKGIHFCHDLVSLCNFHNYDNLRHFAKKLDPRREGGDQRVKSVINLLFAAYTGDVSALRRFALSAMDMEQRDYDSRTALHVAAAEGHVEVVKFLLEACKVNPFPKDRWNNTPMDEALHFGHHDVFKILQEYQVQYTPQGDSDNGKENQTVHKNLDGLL
#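 Human kidney-isoform GLS in 45 mM KH2PO4 pH 8.2, 0.02% Tween-20, with compound, started with 1mM L-Glutamine (added stock). Glutamate oxidase/HRP/Amplex red coupled fluorescence read at start and after 30 min at RT.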
# Active calls of the source: *; ? = inconclusive; . = not tested or not shown; ! = repeats disagree; [ ] = remark or other dose. Calls follow the shape of the dose curve; as a rule, active = well fitted curve in the direction sought with a large enough effect; inconclusive = small, poorly fitted or top-dose-only effect, or another doubt; inactive = no such curve, though single readings can be large; an effect the other way counts as inactive or inconclusive. Potency is read from the fitted curve at half-maximal effect.
SMILES,VDR inh,Mito fusion act,GCN5L2 inh,PLK1 PBD inh,PKM2 activator,GLS inhibitor
O=C(O)c1cc(-c2ccc(/C=N/Nc3ccc(Cl)cc3)o2)ccc1Cl,-29.2%,12.0%,-21.8%,29.9µM*,4.2%,0.0%
CC(C)N(Cc1ccccc1)C(=S)Nc1cccnc1,6.5%,2.8%,0.0%,-5.2%,-7.1%,6.4%
CC(=O)CCN1CCOCC1,11.9%,0.0%,-5.5%,-3.0%,-1.4%,-0.1%
CC1Cc2ccccc2N1C(=O)CSc1nnc(N)s1 (stereo not drawn),-5.9%,0.6%,-17.4%,-9.3%,-4.0%,0.3%
CCC(C)(C)NC(=O)C(c1cccc(OC)c1)N(C(=O)CNC(=O)c1cccs1)c1cccnc1 (stereo not drawn),-19.0%,-1.2%,0.2%,-2.7%,-8.7%,6.4%
C[C@@H]1CC[C@]2(C(=O)O[C@@H]3O[C@H](CO)[C@@H](O)[C@H](O)[C@H]3O)CC[C@]3(C)C(=CCC4[C@@]5(C)C[C@@H](O)[C@H](O)[C@@](C)(C(=O)O[C@@H]6[C@H](O)C[C@@]7(C)C(CC[C@]8(C)C7CC=C7[C@H]9[C@](C(=O)O[C@@H]%10O[C@H](CO)[C@@H](O)[C@H](O)[C@H]%10O)(CC[C@@H](C)[C@@]9(C)O)CC[C@]78C)[C@@]6(CO)C(=O)O)C5CC[C@]43C)[C@@H]2[C@]1(C)O (stereo partly drawn),19.7%,.,0.7%,-7.5%,.,7.08µM*
COc1ccc(N=C2NN=C(c3ccc4c(c3)OCCO4)CS2)cc1,-9.8%,-0.8%,0.0%,26.7µM*,3.3%,-4.3%
COC(=O)/C=C1\S/C(=N/NC(=O)c2ccc(OC)cc2)NC1=O,-6.8%,-4.0%,-6.1%,18.9µM*,2.5%,-0.4%
CCCCc1nc2c(c3c1C[C@H](C)OC3)CN(C(=O)NCCCC(=O)OCC)CC2,.,.,.,.,-9.2%[11.5 µM],.
O=C(O)C(=O)/C(=C\c1cccc2ccccc12)c1ccc2ccccc2n1,1.5%,3.8%,-2.0%,67µM*,1.9%,40.8%
COc1cc2c(c(OC)c1OC)-c1c(cc3c(c1OC)OCO3)CC(C)C(C)(O)C2 (stereo not drawn),.,.,.,.,.,-6.2%
O=S(=O)(c1ccccc1)N1CCN(S(=O)(=O)c2ccccc2)C1,0.4%,0.4%,1.7%,-1.8%,5.9%,9.4%
O=c1cc2c(nn1Cc1ccccc1)-c1ccccc1CC2,-1.3%,1.7%,-8.5%,-4.4%,-1.8%,14.4%
O=C1NN(c2ccccc2)C(=O)C1=Cc1ccccc1O,.,.,.,26.7µM*,.,23.4%
CC(=O)c1cnc(-c2ccccc2Cl)s1,1.1%,-3.4%,-14.0%,-5.5%,-1.0%,-8.9%
COc1cc(/C=C2\SC(N3CCCCC3)=NC2=O)cc(OC)c1OC,13.2%,5.01µM*,?,0.2%,.,-3.0%
COc1ccc(CCNC(=O)c2ccc(N(C)S(=O)(=O)c3ccccc3)cc2)cc1,-5.6%,-6.8%,0.8%,-3.4%,0.8%,-2.3%
CC(C)(C)C(=O)Nc1ccc(C(=O)Nc2cccc(Oc3ccc(C(=O)O)c(C(=O)O)c3)c2)cc1,-4.1%,-1.5%,-14.0%,-4.2%,0.1%[11.5 µM],9.5%
COc1ccc(C#Cc2cnc(Cl)c3cncnc23)cc1OC,-13.3%,.,.,.,.,.
O=c1c(-c2cccc(Cl)c2)nc2cncnc2n1Cc1ccc(F)cc1,-7.1%,.,-12.5%,.,.,.
CCOc1ccc(-c2nc3c(C#N)c[nH]n3c2NC2CCCCC2)cc1,-6.1%,.,-6.3%,.,.,12.6µM*
CC1(C)C(=O)C=CC(=O)C(C)(C)C(=O)C=CC(=O)C(C)(C)C2=CC=C(O2)C(C)(C)C(=O)C=CC1=O,?,.,.,5.97µM*,.,-4.4%
C=CCn1c(-c2ccccc2)n[nH]c1=S,-9.6%,11.4%,-3.2%,8.44µM*,10.8%,?
CSCC[C@H](NC(=O)[C@H](CC(C)C)NC(=O)CNC(=O)[C@H](Cc1ccccc1)N(C)C(=O)[C@H](Cc1ccccc1)NC(=O)[C@H](CC(=O)O)NC(=O)[C@@H](N)CC(=O)O)C(N)=O,7.1%,.,1.4%,.,.,.
COc1cc(/C=C/C(=O)OCC(=O)c2ccc3c(c2)NC(=O)CO3)ccc1OC(F)F,?,5.3%,-2.2%,18.9µM*,.,0.0%
SMILES,VDR inh,Mito fusion act,GCN5L2 inh,PLK1 PBD inh,PKM2 activator,GLS inhibitor
c1ccc2c(c1)Nc1ccncc1S2,1.8%,-1.6%,-2.1%,-16.4%,-14.5%,10µM*
Cc1ccc(NN2C(=O)C=CC2=O)cc1,-3.6%,-3.4%,21.3%,0.7%,-6.7%,1.4%
NC(=O)CCC(NS(=O)(=O)c1ccc(Cl)cc1)C(=O)NCc1ccc(Cl)cc1 (stereo not drawn),-0.8%,-6.4%,2.1%,-2.2%,-3.8%,-3.1%
COC(=O)CC1C(=O)NCCN1C(=S)Nc1ccccc1 (stereo not drawn),5.2%,1.0%,-7.6%,-6.0%,-8.9%,-5.7%
COC(=O)c1cc(=O)c(O)c2c(O)c(O)ccc2c1,22.4µM*,.,-22.0%,.,.,.
CCOC(=O)c1sc(N2C(=O)C(O)=C(C(=O)c3ccc(C)o3)C2c2ccc(OC)c(OC)c2)nc1C (stereo not drawn),-13.8%,0.7%,?,?,0.1%,-10.7%
CN(C)c1ccc(C(=O)c2ccc(O)cc2O)cc1,-10.1%,11.8%,-10.8%,-6.6%,-14.3%,31.2%
NC(=O)CC(NC(=O)Cc1ccc(Br)cc1)c1ccc(NCCc2ccccc2F)c([N+](=O)[O-])c1 (stereo not drawn),2.9%,2.7%,-7.6%,-8.6%,1.58µM*,-1.0%
O=C(NC(=S)N1CCCc2ccccc21)c1ccc(Cl)cc1,?,13.9%,-4.5%,26.7µM*,-11.4%,0.1%
CCC1(CC)NC(=O)N(CC(=O)OCC(=O)Nc2ccc(F)c(F)c2F)C1=O,3.0%,-7.8%,-0.9%,-3.3%,6.3%,-11.5%
Cc1ccc(CNC(=O)C2CCC(=O)N(C3CC3)C2)cc1 (stereo not drawn),-3.4%,-0.7%,-0.7%,2.1%,-15.5%,1.3%
COc1ccc(NC(=O)CCCn2cnc3ccccc3c2=O)cc1,5.9%,-1.8%,-0.7%,?,.,-4.0%
Cc1cc(C)cc(C(=O)N(C)[C@H](Cc2ccc(-c3ccccc3)cc2)C(=O)N[C@@H](Cc2c[nH]c3ccccc23)C(=O)O)c1,?,.,31.6µM*!,.,.,.
CC(C)OC(=O)c1ccc(Cn2nnc3sc4c(c3c2=O)CCCC4)cc1,-11.7%,.,-8.6%,.,.,11.9%
COc1ccc(N=C2S/C(=C\c3ccc(OC(C)C(=O)O)c(OC)c3)C(=O)N2CCc2c[nH]c3ccccc23)cc1 (stereo not drawn),39.8µM*,9.7%,?,?,-0.9%,2.5%
CCC(C)(C)NC(=O)C(c1ccccc1F)N(Cc1ccco1)C(=O)Cn1nnc2ccccc21 (stereo not drawn),5.1%,10µM*,0.9%,-4.3%,1.6%,8.0%
CC(=O)Nc1cccc(OCCCNS(=O)(=O)c2ccc(F)cc2)c1,-16.0%,-4.1%,2.9%,-2.7%,-0.2%,-0.2%
N=C1C(c2ccccc2)=C(O)CN1c1cccc(S(=O)(=O)N2CCOCC2)c1,?,-3.5%,-6.6%,16.8µM*,3.4%,2.9%
Cc1ccc(Cl)cc1N1CCN(C(=O)Cn2nc(C)n3c(cc4sccc43)c2=O)CC1,-16.4%,.,-10.7%,.,.,0.2%
CCOC(=O)N1CCC(N2CCN(Cc3ccccc3)C(CCO)C2)CC1 (stereo not drawn),3.0%,3.8%,15.4%,-6.0%,4.0%,0.0%
CC1=C(C(=O)N(C(C)C)C(C)C)CC(CC(=O)NC(c2ccccc2)c2ccccc2)C(=O)N1Cc1ccc(F)cc1 (stereo not drawn),.,.,.,4.7%,.,-5.0%
CCOC(=O)c1sc(N2C(=O)C(O)=C(C(=O)c3ccco3)C2c2ccc(C)o2)nc1C (stereo not drawn),?,-4.3%,-11.4%,?,?,?
